{"source": "the supplement of paper PMC6555819"}
{"test_system": "VDR:RXRa (NR concentration 270 nM, RXRa partner concentration 90 nM)", "test": "PBM binding z-score (relative to random genomic background probes); higher = stronger binding; sequences stand for … in GC…GCGATTGACAGCGTAGAATGAAGG", "experimental": "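Protein-binding microarray (Agilent 4x180K custom design, double-stranded 60-nt probes: 5' GC cap, 34-nt variable region, 24-nt constant primer region; full probe sequence given). Purified or IVT nuclear receptor:RXRα heterodimers (3:1 NR:RXRα, mostly 270:90 nM) or homodimers were incubated for 1 h in PBS with 2% milk and no ligand, then detected with Alexa488 antibodies. Fluorescence from o1-orientation probes (~5 replicates averaged) was converted to z-scores against 500 random hg19 background probes. Variable regions are seed direct-repeat (DR0–DR5) sites, all their single-nucleotide variants and half-site ablations.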"}
{"sequence": "GCTTGTAGATCGAGGTTAAGAAAGACTAAGCTAA", "PBM binding z-score": 0.413}
{"sequence": "TCTAGCAGGGCAGAGGGTCACTCAAGAGGTACGG", "PBM binding z-score": 1.63}
{"sequence": "CCTTACGTGTCAAGGTTATAGCACGGGTGGTACG", "PBM binding z-score": 0.738}
{"sequence": "CGAACTAGGTCAGGGACAGTGAATCTCCGCACGC", "PBM binding z-score": 0.457}
{"sequence": "TCTATTAGTTGATTAGGGGAACCGAAACAGCGGA", "PBM binding z-score": 0.739}
{"sequence": "CGAACGCGGGCATGAGTTGATAGCAAATGCCGAT", "PBM binding z-score": -0.376}
{"sequence": "CCTAGCAGGCCAATCTGGGTCGCTCAAGGCTTGA", "PBM binding z-score": 0.301}
{"sequence": "CCGACTGGGGCAGTAAGGTTACCATACCATCCGG", "PBM binding z-score": 0.907}
{"sequence": "ATATGTAGATTAAGGGTCATTCAGGTTGGTTCGC", "PBM binding z-score": 5.22}
{"sequence": "CATACAGGGTCAGCTAGGCTAGAGTAGGGACGGC", "PBM binding z-score": 3}
{"sequence": "CGAACTAGGTCAGATCAGGACAGTGAAGGATGAT", "PBM binding z-score": 1.12}
{"sequence": "CCTACTGGTCCACGAAAGGTCATTGATTCAGTGA", "PBM binding z-score": 4.24}
{"sequence": "ATCGAAAGGTCGTGAGGTGAGGATACAGAAAGGC", "PBM binding z-score": 3.46}
{"sequence": "TCGAGTAGGTTAGTGGCATTCAGAATGGCGTCGA", "PBM binding z-score": -0.261}
{"sequence": "ATCGAAAGGACGAAGGTGAGTATACCCACCCGAA", "PBM binding z-score": -0.276}
{"sequence": "CGTCCAACGTCATAGGAGGTCAGTGAAGACAGAT", "PBM binding z-score": 2.06}
{"sequence": "CCTCACGGGTCAAGGTTATAGCACGGGTGGTACG", "PBM binding z-score": 3.18}
{"sequence": "ACTAGCAGGCCAAGTTTGGGTCACTCAGACAAAG", "PBM binding z-score": 0.43}
{"sequence": "CGTCCAAGGTCAGACAGGTCAGTGAATGCCGAGT", "PBM binding z-score": 5.82}
{"sequence": "AATACACGGTCATCGTAGGCCAGAGTACGCACAG", "PBM binding z-score": 0.576}
{"sequence": "TTACCAACGTGAAAGGTCGTTGATGCACGCCTTG", "PBM binding z-score": 1.74}
{"sequence": "CCTAGCAGGCCAGGGTCACTCGAGCATTTCGCTT", "PBM binding z-score": 2.54}
{"sequence": "CCGACTGGGGCAAGGATACCATAACGCACAGCCA", "PBM binding z-score": -0.596}
{"sequence": "TCTCGGAGGACACGAAGGTCGGAGCTTTCCAGAG", "PBM binding z-score": 0.528}
{"sequence": "CAAACTAGGTCACGAAAGGTCATAGTCGAATGAC", "PBM binding z-score": 6.92}
{"sequence": "TCTGTTAGGTCAACGATGGTCAGCTAATCTGCTA", "PBM binding z-score": 2.46}
{"sequence": "GCTAGTTGGTCAGTAAAGGGTCACACACCGGTCG", "PBM binding z-score": 3.09}
{"sequence": "TCGAGGAGGTTAGTCGGGGCATTCAGCCAACATA", "PBM binding z-score": 3.8}
{"sequence": "CGGCCAAGGTCAGCAGGTCAGTGAAAGCGACGTG", "PBM binding z-score": 3.8}
{"sequence": "TCTTGTAGATCAACAGGAGGTTAAGAACGATCGA", "PBM binding z-score": 0.419}
{"sequence": "TCTGCTAGGTAAGTTGGTCAGCTAACGAGCTGCC", "PBM binding z-score": -0.464}
{"sequence": "GATCCAGGGTCAAGGCCAGAGTACGCGTATTGAT", "PBM binding z-score": 4.58}
{"sequence": "ACAATGAGGTTAAGATCAGGGAAACAGAATACAT", "PBM binding z-score": 1.3}
{"sequence": "GCGAGTGGGGCATCAGCAGGTTACCATAACTTAA", "PBM binding z-score": 0.049}
{"sequence": "CCTACTGTGCCAAAGGTCATTGATTCCAATGCTC", "PBM binding z-score": 5.13}
{"sequence": "CCTCGGAGGACAACAGGAGGTCAGAGCAGCCAGA", "PBM binding z-score": 1.94}
{"sequence": "TCAAGTAGGTTACCAATGGGGCATTCAGCTTTCT", "PBM binding z-score": 0.549}
{"sequence": "CGTCCAAGGTCATAGGAGGTCAGTTAAGACAGAT", "PBM binding z-score": 6.3}
{"sequence": "TGAATAAGGTTAAAGATCAGGGAACGTGGCGTCG", "PBM binding z-score": 1.37}
{"sequence": "GGCACGAGGGCATTCGAGTTGATAGCATGGCGAT", "PBM binding z-score": 3.54}
